{"source": "ChEMBL document CHEMBL3988442", "about": "“University of Dundee, Small-Polar-MMV Screening Library” (2021)", "data": [{"target": "AMP-activated protein kinase, AMPK (Homo sapiens) (UniProt P54646+O43741+P54619+Q9UGJ0+Q9Y478+Q13131+Q9UGI9)", "assay": "AMP-dependent Kinase enzyme assay. An in vitro enzyme assay that detects ADP turnover that is directly proportional to AMPK activity. This uses naive AMPK that is activated during the assay with MK-8722", "format": "functional", "design": "scale not given: direction of the effect not stated beside the values", "settings": "30 µM", "units": {"Percent Effect": "%"}, "values": [{"smiles": "CN1CC(C(=O)NCc2ccc(Br)cc2F)CC1=O", "note": "(centres undefined)", "Percent Effect": 8.64}, {"smiles": "COC(=O)c1sc(C(NC(=O)c2ccccc2)C2CC2)nc1C", "note": "(centres undefined)", "Percent Effect": -2.15}, {"smiles": "Cc1cc(C2CCCN(Cc3cccnc3)C2)n[nH]1", "note": "(centres undefined)", "Percent Effect": -0.765}, {"smiles": "Cn1cccc1CN(C(=O)Cc1cccs1)C1CC1", "Percent Effect": -4.04}, {"smiles": "CC1(C)CC(C(=O)N2CCC3(CCC(=O)N(C4CC4)C3)CC2)CCO1", "note": "(centres undefined)", "Percent Effect": -0.458}, {"smiles": "Cc1ccnc(C2COCCN2C)n1", "note": "(centres undefined)", "Percent Effect": 26}, {"smiles": "CN(CCc1ccccn1)C(=O)c1cccs1", "Percent Effect": 6.23}, {"smiles": "Cc1cc(=O)n(CCNC(=O)c2ccccc2Cl)cn1", "Percent Effect": -4.73}, {"smiles": "Cc1n[nH]c(C)c1CCc1ccc(S(C)(=O)=O)cc1", "Percent Effect": 0.986}, {"smiles": "CN(Cc1csc(-c2cccs2)n1)CC(O)CO", "note": "(centres undefined)", "Percent Effect": 5.86}, {"smiles": "CN(CC1CCCCO1)c1nc2c(cc1C(N)=O)CCC2", "note": "(centres undefined)", "Percent Effect": -5.23}, {"smiles": "COc1ccc(C(=O)N2C[C@@H](O)[C@H](NCc3ncccc3C)C2)cc1", "Percent Effect": -3.45}, {"smiles": "CC(C)(C)CN(CCC#N)C(=O)c1cccc(CN2CCCC2)c1", "Percent Effect": 7.06}, {"smiles": "CCCc1cc(N(CCOC)CC(F)F)n2ncnc2n1", "Percent Effect": 11.5}, {"smiles": "NC(=O)C(NC1CCN(Cc2ccc(F)cc2)CC1)c1ccccc1", "note": "(centres undefined)", "Percent Effect": -4.88}, {"smiles": "Cc1ccccc1[C@@H]1CN(CCCS(=O)(=O)N(C)C)C[C@H]1C(=O)O", "Percent Effect": -1.92}, {"smiles": "CCCC1c2ccccc2CCN1CCS(C)(=O)=O", "note": "(centres undefined)", "Percent Effect": -0.239}, {"smiles": "Cn1ccnc1-c1cnn(CC(=O)Nc2ccnn2C)c1", "Percent Effect": -2.32}, {"smiles": "Cc1ccc(S(=O)(=O)N(CCO)C2CC2)cc1N(C)C", "Percent Effect": -7.34}, {"smiles": "COCCN(Cc1sccc1C)C(=O)COc1cccnc1", "Percent Effect": -3.19}, {"smiles": "CCCc1ccc(CN2CCC3(CCC(=O)N(CCO)C3)CC2)o1", "Percent Effect": 12.9}, {"smiles": "CNC(=O)c1cccnc1NCc1ccc(-n2cccn2)cc1", "Percent Effect": -0.487}, {"smiles": "Cc1nc(COc2ccc(N(C)S(C)(=O)=O)cc2)sc1C", "Percent Effect": -7}, {"smiles": "Cc1ncc(C(=O)N2CCOC(C(=O)N3CCCCC3)C2)c(C)n1", "note": "(centres undefined)", "Percent Effect": -4.59}, {"smiles": "NCc1cccc(NC(=O)CCN2CCOCC2)c1", "Percent Effect": -8.1}, {"smiles": "COCC(C)NC(=O)c1sccc1-n1cnnn1", "note": "(centres undefined)", "Percent Effect": 15.6}, {"smiles": "COc1ccc(N2CCC(NC(=O)c3sccc3C)CC2)cc1", "Percent Effect": -1.46}, {"smiles": "CC(O)C1CCN(C(=O)CCOc2ccccc2F)CC1", "note": "(centres undefined)", "Percent Effect": 4.43}, {"smiles": "O=C(CN1CC(c2nc(C3CC3)no2)C1)NCc1ccc(F)cc1", "Percent Effect": 3.03}, {"smiles": "COC(=O)CSCc1noc(-c2ccc(C)cc2)n1", "Percent Effect": -5.29}, {"smiles": "CCS(=O)(=O)NCc1nc(C)cc(N2CCCC2)n1", "Percent Effect": 2.4}, {"smiles": "Clc1ccc2cccnc2c1CNC1CCc2ncnn2C1", "note": "(centres undefined)", "Percent Effect": 3.85}, {"smiles": "CC(C)c1nc(C2CCCN2CCS(C)(=O)=O)no1", "note": "(centres undefined)", "Percent Effect": 6.84}, {"smiles": "Cc1csc(C(C)(C)NCCOc2ccc(CC#N)cc2)n1", "Percent Effect": -8.66}, {"smiles": "CSc1ccc(C(=O)C2CCCN(C(=O)CCCn3cncn3)C2)cc1", "note": "(centres undefined)", "Percent Effect": 9.79}, {"smiles": "CO[C@H]1CN(Cc2c(C)ccc3ncccc23)CC[C@H]1N", "Percent Effect": 1.31}, {"smiles": "C=C(C)Cn1nc(C)c(CN2CCN(C3CCCCC3)C(=O)C2)c1C", "Percent Effect": 10.7}, {"smiles": "CC(=O)Nn1ccc2c(nnc3c(-c4ccc(F)cc4)cnn32)c1=O", "Percent Effect": 10.3}, {"smiles": "NC(=O)COc1cccc(Cn2cc(Br)cn2)c1", "Percent Effect": 3.8}]}]}
